From PubChem BioAssay
Shown are actives, neighbours in structure and some others; about 1.4% of the full set was active somewhere.
AID504770 = growth inhibitors of E. coli YBA685 in a screen for V. cholerae RctB (chromosome II replication) inhibitors; E. coli YBA685 rctB-dependent plasmid, OD600 growth, 3 h; hits give low values; 130,000 tested, 0.27% active; z-score (concentration not given with the values); in the data active = z-score below about -2, passing the limit was not always enough
Polio RdRp inh = poliovirus RNA polymerase inhibition | P03300 | poliovirus polymerase elongation, fluorescence polarization; hits give low values | % elongation, % (compound at 16.7 µg/mL) | 150,000 tested, 0.66% active; in the data active = % elongation below about 90%
Target sequence (P03300 1749-2209 limits assumed): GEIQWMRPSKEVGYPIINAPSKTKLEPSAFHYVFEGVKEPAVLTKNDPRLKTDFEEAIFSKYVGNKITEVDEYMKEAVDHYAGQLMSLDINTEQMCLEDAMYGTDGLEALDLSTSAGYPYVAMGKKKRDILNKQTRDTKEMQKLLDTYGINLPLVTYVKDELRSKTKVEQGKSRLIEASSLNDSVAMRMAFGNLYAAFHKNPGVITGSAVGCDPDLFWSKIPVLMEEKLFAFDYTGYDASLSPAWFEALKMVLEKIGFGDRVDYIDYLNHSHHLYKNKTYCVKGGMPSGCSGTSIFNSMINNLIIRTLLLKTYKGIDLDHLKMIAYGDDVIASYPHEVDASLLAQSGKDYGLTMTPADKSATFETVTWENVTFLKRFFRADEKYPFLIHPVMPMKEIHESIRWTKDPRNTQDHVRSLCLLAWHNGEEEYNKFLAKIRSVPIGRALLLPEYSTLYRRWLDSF
Mtb MbtI inh = MbtI salicylate synthase inhibition. AID 493033. purified MbtI enzyme, fluorescence intensity read-out. 100,000 tested, 0.89% active. inhibition, % (concentration not given with the values); in the data active = inhibition mostly above about 56%, no sharp cut-off; inactive = mostly below about 77%
Mtb MenB inh = blocks the Mycobacterium tuberculosis MenB enzyme | inhibition, % (concentration not given with the values) | 100,000 tested, 0.43% active | MenB enzyme assay, absorbance read-out; in the data active = inhibition above about 21%, passing the limit was not always enough
A number is an active result.

Screening Cc1nnc(SCC(=O)N2CCCCC2)o1 returned AID504770 inactive, Polio RdRp inh inactive, Mtb MbtI inh inactive and Mtb MenB inh inactive.
For N#CCSc1nc(N2CCOCC2)nc(N2CCOCC2)n1 the results were AID504770 inactive, Polio RdRp inh inactive, Mtb MbtI inh inactive and Mtb MenB inh inactive.
CCN(CC)Cn1c(=S)oc2ccc(Cl)cc21 was read as AID504770 inactive, Polio RdRp inh inactive, Mtb MbtI inh 64 and Mtb MenB inh inactive.
Cc1ccc2[nH]cc(CCNS(C)(=O)=O)c2c1 was read as AID504770 inactive, Polio RdRp inh inactive, Mtb MbtI inh inactive and Mtb MenB inh 26.
Screening Cc1ccc(O)c(C(=O)c2cnn(-c3nc(C)cc(=O)[nH]3)c2)c1 returned AID504770 inactive, Polio RdRp inh inactive, Mtb MbtI inh inactive and Mtb MenB inh inactive.
Screening CC(C)(CNS(=O)(=O)c1ccccc1Br)N1CCOCC1 returned AID504770 inactive, Polio RdRp inh inactive, Mtb MbtI inh inactive and Mtb MenB inh inactive.
For Cc1csc(Nc2ccccc2)n1 the results were AID504770 inactive, Polio RdRp inh inactive and Mtb MbtI inh 72.
For COCCNC(=S)N1CCC(C(=O)c2ccc(F)cc2)CC1 the results were AID504770 inactive, Polio RdRp inh inactive, Mtb MbtI inh inactive and Mtb MenB inh 37.
Screening O=C1C(c2cc(Cl)cc(Cl)c2)=C(O)c2ccccc21 returned AID504770 inactive, Polio RdRp inh inactive, Mtb MbtI inh 89 and Mtb MenB inh inactive.
For CC1CN(C(=S)NCCc2ccccc2)CC(C)O1 (stereo unspecified) the results were AID504770 inactive, Polio RdRp inh inactive, Mtb MbtI inh inactive and Mtb MenB inh inactive.
Screening S=c1[nH]nc(-c2c[nH]c3ccccc23)n1CC1CCCO1 (stereo unspecified) returned AID504770 inactive, Polio RdRp inh inactive, Mtb MbtI inh inactive and Mtb MenB inh inactive.
Screening CC1=CC(=O)C(N(C)C2CCS(=O)(=O)C2)=CC1=O (stereo unspecified) returned AID504770 inactive, Polio RdRp inh inactive, Mtb MbtI inh 100 and Mtb MenB inh inactive.
O=C(NOC(=O)c1cccs1)c1ccccc1 was read as AID504770 -2.6, Polio RdRp inh inactive, Mtb MbtI inh inactive and Mtb MenB inh inactive.
`CN(c1ccc(O)cc1)c1nc(O)c(C2=c3ccccc3=NC2=O)s1` gave AID504770 inactive, Polio RdRp inh inactive, Mtb MbtI inh inactive and Mtb MenB inh inactive.
For Nc1cc(N)c2cc(-c3ccccc3)oc2c1 the results were AID504770 inactive, Polio RdRp inh 87, Mtb MbtI inh inactive and Mtb MenB inh inactive.
`O=C(CN(Cc1ccccc1)C(=O)Cn1nnc(-c2ccc(F)cc2)n1)NC1CCCC1` gave AID504770 inactive, Polio RdRp inh inactive, Mtb MbtI inh inactive and Mtb MenB inh inactive.
Screening CCOC(=O)/C(C#N)=C/c1cn(CCC#N)nc1-c1ccccc1 returned AID504770 inactive, Polio RdRp inh inactive, Mtb MbtI inh inactive and Mtb MenB inh inactive.
Screening Cc1cc(C)c2[nH]c(O)c(N=NC(=S)NCC3CCCO3)c2c1 (stereo unspecified) returned AID504770 inactive, Polio RdRp inh inactive, Mtb MbtI inh inactive and Mtb MenB inh inactive.
`Cc1ccc(C)c(C(=O)NC2CCCCC2)c1` gave AID504770 inactive, Polio RdRp inh inactive, Mtb MbtI inh inactive and Mtb MenB inh inactive.
`CCn1cc(C(=O)N2CCN(c3ccc(F)cc3)CC2)c(=O)c2cc(S(=O)(=O)N(C)C3CCCCC3)ccc21` gave Polio RdRp inh inactive.
O[N+]1=CC=CCC1=S.On1ccccc1=S.[Zn] was read as AID504770 -4, Polio RdRp inh inactive, Mtb MbtI inh inactive and Mtb MenB inh inactive.
Oc1ccc(O)cc1 was read as AID504770 inactive, Polio RdRp inh inactive, Mtb MbtI inh 97 and Mtb MenB inh inactive.
O=C1C2C3C=CC(O3)C2C(=O)N1c1ccccc1C(F)(F)F (stereo unspecified) was read as AID504770 inactive.
For CNc1ccc2cccc(O)c2n1 the results were AID504770 -3.3, Polio RdRp inh inactive, Mtb MbtI inh inactive and Mtb MenB inh inactive.
Screening Cc1cccc(O)c1O returned AID504770 inactive, Polio RdRp inh inactive, Mtb MbtI inh 86 and Mtb MenB inh inactive.
Cc1cccc(/C=N/NC(=O)c2ccccn2)c1O was read as AID504770 -2.3, Polio RdRp inh inactive, Mtb MbtI inh inactive and Mtb MenB inh inactive.
CN(C)C(CNC(=O)c1ccccn1)c1ccco1 (stereo unspecified) was read as AID504770 inactive, Polio RdRp inh inactive, Mtb MbtI inh inactive and Mtb MenB inh inactive.
CO/N=C1\CN(c2nc3c(cc2F)c(=O)c(C(=O)O)cn3C2CC2)CC1CN (stereo unspecified) was read as AID504770 -3.6, Polio RdRp inh inactive and Mtb MenB inh inactive.
COC(=O)c1ccc(Nc2nc3ccc(Cl)cc3n3cnnc23)cc1 was read as AID504770 inactive, Polio RdRp inh inactive, Mtb MbtI inh inactive and Mtb MenB inh inactive.
